BoNT-A LC inh2: BoNT/A light chain protease inhibitors, primary screen, biochemical, flow cytometry, MLPCN library | Botulinum neurotoxin type A light chain protease (Clostridium botulinum A str. ATCC 3502) | multiplex microsphere protease substrate cleavage | inhibition, % at 10 µM | 0.17% of 360,000 active | AID 588499, 2011; further: plate controls were buffer without enzyme for full effect and enzyme alone for no effect
Autofluor counter: compound fluorescence in toxin protease inhibitor counterscreen | AID 624483 | fluorescence intensity (no concentration beside the values) | compound autofluorescence counterscreen, microsphere flow cytometry; stronger effect = higher value | 3.1% of 360,000 active; in the data active means fluorescence intensity above about 16000; inconclusive means no clear call, values can overlap the other calls
MazEF act: activators of E. coli MazEF toxin-antitoxin RNase, primary screen, biochemical, fluorescence, uHTS; Endoribonuclease toxin MazF (Escherichia coli (strain K12)), P0AE70; FAM/BHQ RNA-DNA oligo cleavage fluorescence, 5 h; activation, % at 20 µM; 0.32% of 350,000 active; in the data active means activation above about 50%
Target sequence (P0AE70 whole entry, looked up): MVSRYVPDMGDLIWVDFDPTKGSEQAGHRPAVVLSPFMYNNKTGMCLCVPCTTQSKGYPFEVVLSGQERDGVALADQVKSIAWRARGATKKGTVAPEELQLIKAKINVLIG
BoNT F protease: BoNT/F light chain protease inhibitors, primary screen, biochemical, flow cytometry, MLPCN library. Botulinum neurotoxin type F light chain protease (Clostridium botulinum). Multiplex microsphere protease cleavage assay. inhibition, % at 10 µM. 0.22% of 360,000 active; in the data active means inhibition above about 35%, passing the limit was not always enough; inconclusive means no clear call, values can overlap the other calls; further: plate controls were buffer without enzyme for full effect and enzyme alone for no effect
Anthrax LF prot: Bacillus anthracis LF protease inhibitors, primary screen, biochemical, multiplex microsphere, MLPCN library; AID 588501, 2011; Lethal factor (Bacillus anthracis), P15917; 0.12% of 360,000 active; multiplex microsphere protease cleavage assay; inhibition, % at 10 µM; further: plate controls were buffer without enzyme for full effect and enzyme alone for no effect
Starred values were filed as active, the others as inactive; ? = inconclusive; nt = not tested or not shown; + = active, no number. Most compounds without a hit are left out; they make up all but 3.6% or so of the library. Unless noted, no stated cut-off is given here; in the data, active means inhibition above about 30%; inconclusive means no clear call, values can overlap the other calls; inactive means below that.

SMILES	BoNT-A LC inh2	Autofluor counter	MazEF act	BoNT F protease	Anthrax LF prot
O=C(Nc1sc2c(c1C(=O)NCc1ccco1)CCCC2)c1ccc2c(c1)OCO2	5	21722*	6	6	-5
COc1ccccc1NC(=O)CCn1c(=O)c2cccn2c2ccccc21	2	5558	-2	12	-2
CCC(C(=O)OC(C)C)c1ccc2ccccc2c1 (centres undefined)	0	4018	5	2	-1
c1ccc(Cn2c(-c3cncs3)nc3ccccc32)cc1	-3	20700*	4	-4	1
COc1ccc(/C=C2\CCOC2=O)cc1	1	3047	-17	5	0
O=[N+]([O-])c1ccc(C=CC=Cc2ccccc2)cc1	19	3677	68*	10	16
CC1CCCN(S(=O)(=O)c2cccc(C(=O)NCCCN3CCCC3=O)c2)C1 (centres undefined)	0	2921	4	-3	-3
S=C(NCCc1ccccc1)Nc1ccc(Br)cc1	-1	1835	-6	-6	-5
CN1CCc2c(sc3c2c(=O)n(-c2ccc(Cl)cc2)c2nncn32)C1	-1	10478	10	1	10
CCOC(=O)c1cnn(-c2nc(-c3ccccc3F)cs2)c1C(F)(F)F	?	19894*	-4	0	-12
CCOC(=O)C1=C(COC(=O)Cc2ccc(Cl)cc2)NC(=O)NC1C (centres undefined)	0	3823	6	-13	5
CCOC(=O)C1CCCN(Cc2c(F)cccc2Cl)C1 (centres undefined)	1	20111*	-5	1	-1
O=C(CCn1c(=O)[nH]c2ccsc2c1=O)N1CCN(c2cccc(Cl)c2)CC1	-1	?	2	17	-7
CCOC(=O)C1CCN(Cc2cn[nH]c2-c2ccccc2)CC1	-1	20102*	11	-2	3
CN(CC(=O)Nc1ccccc1Br)C(=O)CN1CCN(c2ccccc2Cl)CC1	-1	2881	-9	-6	-7
Cc1ccc(S(=O)(=O)Nc2ccccc2F)cc1C(=O)OC(C)C(=O)N1CCOCC1 (centres undefined)	6	4582	0	-15	7
CN(C)CCCNS(=O)(=O)c1cc(Cl)ccc1Cl	?	20853*	-4	-3	0
Cc1ccc(S(=O)(=O)N2CCCC(C(=O)NCc3ccc4c(c3)OCO4)C2)cc1 (centres undefined)	0	3682	10	11	0
CCOc1ccccc1NC(=O)c1ccc(F)c(S(=O)(=O)N2CCC3(CC2)OCCO3)c1	?	17156*	-2	-6	0
COc1ccc(Nc2nc(N)nc(C(F)(F)F)n2)c(OC)c1	6	17527*	4	6	-9
O=C(O)C1CCCCC1C(=O)NCCC(c1ccccc1)c1ccccc1 (centres undefined)	-1	10310	-5	-1	-3
O=C(CC(=O)Nc1cccc(Cl)c1Cl)Nc1cccc(Cl)c1Cl	-3	3772	-20	-16	0
O=C(Nc1ccn(Cc2c(F)c(F)c(F)c(F)c2F)n1)c1cccc(Cn2cc([N+](=O)[O-])cn2)c1	0	7985	9	-8	-5
Cn1c2ccccc2c2ncn(Cc3ccco3)c(=O)c21	2	19514*	4	1	0
O=C(Oc1ccc(N(Cc2cccs2)C2=NS(=O)(=O)c3ccccc32)cc1)c1ccccc1F	1	22943*	-8	-4	-2
SMILES	BoNT-A LC inh2	Autofluor counter	MazEF act	BoNT F protease	Anthrax LF prot
CCOC(=O)/C(=C/C=C1\Sc2ccccc2N1CC)C(C)=O	5	3709	-160	-2	1
O=C(OCc1c(Cl)cccc1Cl)c1cccnc1Cl	?	24071*	4	-5	-1
Cc1sc2ncnc(SCC(=O)c3cccs3)c2c1C	-2	16770*	8	-5	-2
CC(=O)N1CCN(c2ccccc2NC(=O)COc2ccc(Br)cc2)CC1	-1	23694*	-7	-6	-4
c1ccc(Cn2nnc3c(N4CCc5ccccc5C4)ncnc32)cc1	4	20729*	-1	8	1
COCCN1C(=O)CCC1(C)C(=O)Nc1c(C)cccc1C (centres undefined)	1	3986	nt	1	-5
Cc1ccc(C(=O)NCc2ccco2)c(C)c1	2	3693	1	-4	2
CCNC(=O)CSc1nnc(-c2ccc(OC)cc2)n1CC(C)C	3	21420*	5	2	-10
O=C(O)c1ccc(C(=O)c2cc([N+](=O)[O-])cc([N+](=O)[O-])c2)cc1	0	3561	2	1	-4
CC(C)n1c(=O)nc(-c2ccccc2)c2cc3c(cc21)OCO3	0	4016	3	-4	-5
CC(=O)N1CCOc2ccc(S(=O)(=O)NCCc3ccc(Cl)cc3)cc21	0	5834	5	-5	-1
COCCCNC(=O)c1cc(C)nc2ccc(F)cc12	1	21925*	-3	2	-5
CC1(C)Cc2noc(N)c2C(C)(C)N1OC(=O)c1ccccc1	-1	4532	2	-8	-9
CCCOc1ccc(-c2nc(C#N)c(N3CCN(CC)CC3)o2)cc1	0	2702	-2	6	-6
CC1(C)CC(=O)CC(C)(C)N1OC(=O)c1ccncc1	?	23714*	9	-1	-13
CC(C)c1nc2oc3c(NCCO)ncnc3c2c2c1COC(C)(C)C2	-1	3544	8	?	15
C[C@H]1CN[C@H](CCO)/C1=C\c1ccccc1	0	3761	7	-5	-3
O=C(OCc1ccccc1Cl)c1cccnc1Cl	-3	21281*	-6	-2	-3
O=C(CSc1ncn(-c2ccccc2)n1)Nc1ccc2c(c1)OCO2	-1	10774	1	-12	-6
CC(=O)NCCNc1nc2cc(-c3cscc3C)sc2c(=O)n1C	0	3785	nt	-9	-8
Cc1c(C#N)c2ncnc(-c3ccccc3)c2n1-c1ccccc1	-1	23956*	-3	-4	-2
O=C(/C=C/c1cccc(Cl)c1)NCc1cccs1	-6	21424*	-7	-9	0
CCCCOC(=O)c1ccc(NC(=O)c2ccccc2OC)cc1	0	2532	-5	2	0
Cc1cc(C)c2c(N)c(C(=O)N3CCc4ccccc4C3)sc2n1	0	4330	-16	-6	-3
CCCCN(C(=O)C(C)Oc1ccc(Br)cc1)c1c(N)n(Cc2ccccc2)c(=O)[nH]c1=O (centres undefined)	1	5762	-2	-2	0
CCOC(=O)[C@]12CCCC=C1N(Cc1ccco1)C(=O)[C@H](CC(=O)N1CCCC1)C2	0	4333	nt	3	10
CCC(=O)Oc1ccc(C(=O)Nc2ccc3c(c2)C(=O)N(C2CCCCC2)C3=O)cc1	3	19149*	-1	4	-4

Bioassay records deposited in PubChem BioAssay by several laboratories.
